The results in this text go back to PubChem BioAssay AID504766 (The Scripps Research Institute Molecular Screening Center, 2011).

Screen size: about 340,000 compounds; about 3,400 (1%) were called active. The entries come from a sample that favours actives as a whole. A number with no mark means an inactive call.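 How the source made its calls: active means inhibition above the mean over all tested compounds plus 3 SD (cut at about 4.2% in these data); inactive means the rest.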

The target of the assay is Nuclear receptor subfamily 0 group B member 1 (Homo sapiens) (UniProt P51843). The assay is described as follows: DAX1 (NR0B1) inhibitors, primary screen, cell-based, HEK293, Gal4-DAX1, luciferase luminescence (AID 504766).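 Further: 0% = DAX1-transfected cells with DMSO and 100% = empty-vector control cells with DMSO; inhibition shows as a rise in luminescence from relieved DAX1 repression.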 As to conditions: HEK293 Gal4-DAX1 luciferase reporter, at 6.75 µM, hits give high values. A general note: Reporter assays use an easily measured gene product as a stand-in for the process of interest.
Sequence of Nuclear receptor subfamily 0 group B member 1 (Homo sapiens) (P51843 207-470 limits assumed): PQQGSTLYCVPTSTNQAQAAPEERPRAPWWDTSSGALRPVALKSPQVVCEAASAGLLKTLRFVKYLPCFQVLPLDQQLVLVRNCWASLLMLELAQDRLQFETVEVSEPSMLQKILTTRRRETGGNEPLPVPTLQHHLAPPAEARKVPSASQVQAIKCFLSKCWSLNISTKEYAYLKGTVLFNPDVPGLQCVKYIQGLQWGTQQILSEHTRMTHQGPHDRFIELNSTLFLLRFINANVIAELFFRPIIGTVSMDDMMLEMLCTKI
On to `COc1ccc(OC)c(NC(=O)C2CCCN2S(=O)(=O)c2ccc3c(c2)CC(C)N3C(C)=O)c1` (configuration not stated), for which the inhibition was 1.18%.

With `Cc1cccc(S(=O)(=O)N(C)C[C@@H]2OCc3cnnn3CCCC(=O)N([C@H](C)CO)C[C@@H]2C)c1`, the inhibition is -0.51%.

Regarding `CCn1c(CSCc2c(Cl)cccc2Cl)n[nH]c1=S`, the inhibition is -0.93%.

As to `O=C1CC[C@@H](C(=O)N2CSC[C@@H]2C(=O)Nc2ccc(C(F)(F)F)cc2)N1`, the inhibition is 0.12%.

With `CCn1c(SCC(=O)N2CCCC2=O)nc2ccccc21`, the inhibition is 1.3%.

Turning to `COCCCN1C(=O)C(CC(=O)NCc2cccs2)CC(C(=O)N2CCOCC2)=C1C` (configuration not stated), the inhibition was 1.28%.

In the case of `COc1ccc(N(C(=O)CNC(=O)c2ccco2)C(C(=O)NCC2CCCO2)c2ccccc2)cc1Cl` (configuration not stated), the inhibition was 0.19%.

Regarding `NC(=S)NN=Cc1ccc(OC(=O)COc2cc(Cl)c(Cl)cc2Cl)cn1`, the inhibition was -2.71%.

With `CCOC(=O)C1CCN(C(=O)c2ccc3c(=O)n4nc(Nc5ccccc5CC)sc4nc3c2)CC1`, the inhibition was -2.28%.

Turning to `O=C(CCN1CCCCC1)Nc1ccc(F)c(F)c1`, the inhibition was 0.27%.

For the molecule `CCOC(=O)N1CCN(C(=O)c2cc3c(-c4ccc(Cl)cc4)nn(C)c3s2)CC1`, the inhibition was 4.96% (active).

Take `COc1ccc(N2CCN(C(=O)C3CCN(C(=O)c4ccccc4Cl)CC3)CC2)cc1`: the inhibition was -0.89%.

In the case of `COc1ccc(-c2nnc3ccc(SCc4ccccc4)nn23)cc1`, the inhibition was 0.1%.

For the molecule `CC1C/C(=N/NC(=O)c2cccs2)CC(C)(C)C1` (configuration not stated), the inhibition is 5.93% (active).

Turning to `C=CCN1CCN(c2ccncc2S(=O)(=O)N2CCN(C)CC2)CC1`, the inhibition was 1.7%.

With `O=C(Nc1ccc(Sc2ccc(Br)cc2)cc1)c1ccco1`, the inhibition was -0.97%.

Consider `COc1ccc(-c2noc(-c3cccc(OC)c3OC)n2)cc1OC`, for which the inhibition was 4.33% (active).

As for `CC(=O)N1CCN(CCN=CC2=C(O)CC(C)(C)CC2=O)CC1`, the inhibition is 0.1%.

Turning to `CCOC(=O)C=Cc1ccc(C(=O)OCC)[nH]1`, the inhibition was -1.29%.

As for `C[C@@H]1CN([C@@H](C)CO)C(=O)c2c(c3ccccc3n2C)-c2ccccc2CO[C@H]1CN(C)C(=O)C1CC1`, the inhibition is 0.47%.

As to `O=C(NCCN1CCOCC1)C1CCN(S(=O)(=O)c2ccccc2)CC1`, the inhibition was 4.19%.

Take `CCc1nnc(NC(=O)c2ccco2)s1`: the inhibition was 1.93%.

For `O=C(c1cccs1)N1C[C@H](n2cc(C3CC3)nn2)[C@@H](O)C[C@@H]1c1ccccc1`, the inhibition was 1.63%.

With `Nc1cc(C(=O)N2CCN(c3ccccc3Cl)CC2)ccc1N1CC2CC(C1)c1cccc(=O)n1C2` (configuration not stated), the inhibition was 2.59%.

As for `CC(OC(=O)c1cccc(S(=O)(=O)N2CCOCC2)c1)C(=O)NCC1CCCCC1` (configuration not stated), the inhibition is 0.27%.

`CC(C)c1cc(C(=O)NC2CCCCCC2)c2ccccc2n1`: the inhibition was -1.68%.

`CC1(C)CC(=O)C/C(=N\NC(=O)c2cccs2)C1`: the inhibition was -0.39%.

In the case of `O=C(Nc1ccc2nccnc2c1)c1ccco1`, the inhibition was 5.48% (active).

Turning to `O=c1[nH]c2ccccc2n1C1CCN(CCOc2ccccc2)CC1`, the inhibition is -1.06%.

For `CCOC(=O)c1cc(-c2sc(NC(=O)c3ccccc3)nc2C)n(Cc2ccccc2)n1`, the inhibition is -1.03%.

With `N/C(=N\OS(=O)(=O)c1cccc([N+](=O)[O-])c1)c1ccncc1`, the inhibition was 4.92% (active).

In the case of `Cc1cc(C)nc(NC(=O)c2cccc([N+](=O)[O-])c2)c1`, the inhibition is 0.73%.

`Cc1cc(-c2nc(C)c(-c3nnc(SCC(=O)Nc4ccccc4)n3C)s2)no1`: the inhibition was -0.43%.

In the case of `O=C(Cc1c(O)c2ccccc2[nH]c1=O)NCc1ccccc1`, the inhibition was 1.32%.

`O=C(OCc1ccccc1)N1CCC2CC1c1ccc(-c3ccc4c(c3)OCO4)cc12` (configuration not stated): the inhibition was 0.14%.

In the case of `Cc1cc(C)n(-c2ccc3nncn3n2)n1`, the inhibition was 0.66%.

For `O=C(NC1CCCC1)c1cc(-c2ccccc2)on1`, the inhibition was 5.49% (active).

With `O=C(N=C1SC2CS(=O)(=O)CC2N1Cc1ccccc1)c1ccccc1` (configuration not stated), the inhibition was 4.11%.

Consider `COc1ccc(NC(=S)NCC2CCN(c3ccc(OC)cc3)C2)cc1` (configuration not stated), for which the inhibition is 0.86%.

Take `CC1CCCCC1NC(=O)Cn1c(=O)cnc2ccccc21` (configuration not stated): the inhibition was -1.16%.

`CCOC(=O)C1(C(F)(F)F)N=C(N(C)C)OC(N(C)C)=N1`: the inhibition is 5.05% (active).

Take `C[C@@H]1CN([C@@H](C)CO)C(=O)CCCn2nncc2CO[C@@H]1CN(C)S(=O)(=O)c1ccc(-c2ccccc2)cc1`: the inhibition was 0.31%.

As for `CC1=C(C(=O)N2CCOCC2)CC(CC(=O)NCc2ccco2)C(=O)N1Cc1ccc(F)cc1` (configuration not stated), the inhibition was 1.82%.

In the case of `Oc1ccccc1-c1cc(-c2ccc(Cl)cc2)n[nH]1`, the inhibition was 3.28%.

On to `CC(C)(CNC(=O)c1cc(=O)[nH]c2ccccc12)N1CCOCC1`, for which the inhibition is -0.11%.

With `CN(C)/C=C(/C(=O)c1ccc(Cl)c(Cl)c1)c1nnnn1-c1ccccc1`, the inhibition was 8.45% (active).

In the case of `CC(NC(=O)C1CCC(CNc2c(N3CCOCC3)c(=O)c2=O)CC1)c1ccccc1` (configuration not stated), the inhibition is 0.2%.

Take `Cc1nc2ccccc2nc1CC(O)(c1ccccc1)c1ccccc1`: the inhibition is 1.49%.

Regarding `O=C(CCC(=O)c1cccs1)Nc1nc2ccccc2s1`, the inhibition is 0.63%.

Take `C[C@H]1CN([C@@H](C)CO)C(=O)CCCn2nncc2CO[C@@H]1CN(C)Cc1ccc(Oc2ccccc2)cc1`: the inhibition is -1.44%.

For the molecule `COCOCCn1cc(CN2CCS(=O)(=O)N(Cc3ccc(-c4ccccc4)cc3)C(CC(C)C)C2=O)nn1` (configuration not stated), the inhibition is -1.62%.

On to `Cc1cc2ccccc2n1CCC(=O)O`, for which the inhibition was 6.77% (active).

For `CSc1nnnn1-c1c(C)cc(C)cc1C`, the inhibition is 5.68% (active).

Consider `C[C@@H]1CCCCO[C@H](CN(C)Cc2ccccc2)[C@@H](C)CN([C@H](C)CO)C(=O)c2cc(NS(=O)(=O)c3ccc(Cl)cc3)ccc2O1`, for which the inhibition is -0.88%.

For the molecule `COCC(=O)N(C)C[C@H]1Oc2cc(Br)ccc2S(=O)(=O)N([C@H](C)CO)C[C@H]1C`, the inhibition was 1.77%.

As to `Nc1ccc(-c2nnc(-c3ccccc3)o2)cc1`, the inhibition was 4.37% (active).

As to `FC(F)(F)c1cccc(Cc2noc(CN3CCC(N4CCCCC4)CC3)n2)c1`, the inhibition is 0.44%.

As for `Cc1onc(-c2ccccc2)c1-c1nnc(COC(=O)c2ccc(N(C)C)cc2)o1`, the inhibition is -0.6%.

Consider `O=C(NNC(=O)c1ccc2ccccc2c1)c1ccc(Cl)cc1`, for which the inhibition is -1.29%.

Regarding `O=C(c1ccco1)N1CCN(Cc2cccc(C(F)(F)F)c2)CC1`, the inhibition is 4.58% (active).

As for `COc1ccc(CN2C(=O)C(CC(=O)NCCN3CCOCC3)CC(C(=O)N(C(C)C)C(C)C)=C2C)cc1` (configuration not stated), the inhibition is -0.44%.

Turning to `NS(=O)(=O)c1ccc(CNC(=O)c2cc(S(=O)(=O)N3CCOCC3)ccc2N2CCCC2)cc1`, the inhibition is -0.73%.

Take `O=C(Nc1ccc2ccccc2c1)/C(=C\c1ccc2c(c1)OCO2)NC(=O)c1ccco1`: the inhibition is -1.35%.

As to `O=C(NCCCn1ccnc1)c1cc(Br)c(Br)s1`, the inhibition was 2.56%.

On to `N#Cc1c(NC(=O)C2CC(Cl)=CCC2C(=O)O)sc2c1CCCCC2` (configuration not stated), for which the inhibition is -0.39%.

Consider `COc1ccc(NC(=O)C(C)SCc2ccccc2)cc1` (configuration not stated), for which the inhibition was 6.52% (active).

Consider `CC(=O)c1ccc(NC(=O)CSC(=S)N2CCCC2)cc1`, for which the inhibition is -0.17%.

As to `Cc1ccc(NC(=O)CN(C)CC(=O)Nc2cccc(F)c2)cc1[N+](=O)[O-]`, the inhibition is -3.16%.

Consider `O=C(O)c1ccc(S(=O)(=O)N2CCOCC2)o1`, for which the inhibition was 6.4% (active).

On to `COc1ccc(NC(=O)CN(C)C(=O)c2cc(C)oc2C)cc1`, for which the inhibition is -0.29%.

Regarding `O=C(COC(=O)c1ccc(S(=O)(=O)Nc2ccccc2)cc1)NCC1CCCO1` (configuration not stated), the inhibition is -0.38%.

With `COc1ccc(Cl)cc1C(=O)Nc1ccc(N(C)C(C)=O)cc1`, the inhibition is -0.13%.

`COc1c(N2CCN(C(=S)Nc3ccccc3F)C(C)C2)c(F)cc2c(=O)c(C(=O)O)cn(C3CC3)c12` (configuration not stated): the inhibition is 4.24% (active).

`O=S(=O)(NC1CCCC1)c1ccc(-n2cnnn2)cc1`: the inhibition was 0.06%.

Consider `CCc1ccc(NC(=O)CN2C(=O)CSC2=O)cc1`, for which the inhibition was 1.29%.

Take `CSc1ncnc2c1ncn2CCCNCC1CCCCC1`: the inhibition was -0.19%.

As to `c1ccc(-c2cc(-c3ccccc3)[nH]n2)cc1`, the inhibition was 5.19% (active).

As for `COc1cccc(-c2nn(C)c3sc(C(=O)N4CCN(c5ccccc5)CC4)cc23)c1`, the inhibition was -1.01%.

`Cc1ccc(-c2csc(NC(=O)C3=COCCO3)n2)cc1C`: the inhibition is -1.52%.

In the case of `CCN(CC(=O)Nc1ccc(NC(C)=O)cc1)C(=O)C1CC(=O)N(c2ccc3c(c2)OCCO3)C1` (configuration not stated), the inhibition is 0.46%.

Consider `O=C(c1ccco1)N1CCN(CCOc2ccccc2)CC1`, for which the inhibition is 3.53%.

As to `COc1ccc(Cn2c(=S)[nH]c3cc(C(=O)N4CCCCC4)ccc3c2=O)cc1`, the inhibition was -0.61%.

As to `COc1ccccc1OCC(=O)O/N=C(\N)c1ccccn1`, the inhibition is 2.91%.

In the case of `COc1ccc(C(C(=O)NC(C)(C)C)N(C(=O)Cn2nnc3ccccc32)c2ccc(C(C)=O)cc2)cc1O` (configuration not stated), the inhibition was 5.46% (active).

Take `COc1ccc(N2C(=O)c3ccccc3NC2c2ccc(OC)c(CN3CCOCC3)c2)cc1` (configuration not stated): the inhibition was 3.5%.

Turning to `COc1ccc2c(CC(=O)OCC(=O)Nc3ccccc3[N+](=O)[O-])coc2c1`, the inhibition is 0.79%.

Regarding `COc1ccc2c(c1)CCCO[C@]21O[C@H](CCO)C[C@H](O)[C@H]1O`, the inhibition is 0.36%.

As for `Cc1ccc(/C=N/NC(=S)NC2CCCCC2)o1`, the inhibition is 4.44% (active).

Take `CC1(C)CN(CCc2ccccc2)C(=O)[C@H]1CC(=O)Nc1ccc(Br)cc1`: the inhibition was 0.23%.

As to `O=C(NCc1ccc(F)cc1)C1CCC(CNc2c(N3CCOCC3)c(=O)c2=O)CC1` (configuration not stated), the inhibition is 5.78% (active).

Turning to `O=C(CNC(=O)N1CC(=O)Nc2ccccc21)Nc1ccc(Br)cc1F`, the inhibition is 0.45%.

`O=C(CSc1ncn[nH]1)Nc1nc2c(F)c(F)c(F)cc2s1`: the inhibition was 0.83%.

As usually defined, the inhibition is the change of the read-out against control, counted positive when it falls.
